In PubChem BioAssay (NCATS):
Inconclusive results are not listed. Active and inactive are the calls of the source. Calls come from the whole dose curve.

Experiments:
[1] = Confirmatory qHTS to identify inhibitors of SARS-CoV-2 cell entry (AID 1645844); note: potency is the fitted concentration of half-maximal effect; nearly all actives have a fitted effect of over 45% in size
Summary of the method: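 HEK293-ACE2 cells (Expi293F stably expressing human ACE2) were pretreated with compounds for 1 hr at 37C, then infected with MLV-based particles carrying Wuhan-Hu-1 spike (C-terminal 19-aa truncation). Luciferase luminescence read after 48 hr; normalized to spike PP (100%) and bald PP (0%).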

[2] = Cytotoxicity counterscreen for inhibitors of SARS-CoV-2 cell entry (AID 1645845); conditions: outcome: dose series up to 57.1 µM unless noted; note: nearly all actives have a fitted effect of over 50% in size
Summary of the method: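 Expi293F/hACE2 cells seeded overnight; cpd pin-transferred in DMSO, 1 h preincubation, + media, 48 h 37 C 5% CO2; ATPLite 1step luminescence; normalized to cells and no cells.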

[3] = Primary qHTS to identify inhibitors of SARS-CoV-2 cell entry (AID 1645846); conditions: SARS-CoV-2 pseudovirus cell entry assay, luminescence; activity change, negative = inhibition: at 57.1 µM (top of the series) unless noted; note: potency is the fitted concentration of half-maximal effect; nearly all actives have a fitted effect of over 45% in size
Summary of the method: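 Inhibition of spike-mediated entry was scored in human ACE2-transfected Expi293F cells. Particles were MLV-pseudotyped with Wuhan-Hu-1 S carrying a 19-aa C-terminal deletion; signal was luciferase after two days, scaled between spike PP and fusion-protein-free PP.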

[4] = VSVG counterscreen qHTS to identify inhibitors of SARS-CoV-2 cell entry (AID 1645847); note: potency is the fitted concentration of half-maximal effect; nearly all actives have a fitted effect of over 65% in size
Summary of the method: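 Luminescence from a luciferase reporter, normalised to bald particle and VSV-G pseudotyped particle wells, is the read-out. Cells are HEK293 expressing human ACE2, exposed to compound 1 h before a 48 h particle infection at 37 °C.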

With Cc1cnc(Nc2ccc(F)cc2Cl)nc1-c1c[nH]c(C(=O)NC(CO)c2cccc(Cl)c2)c1 (centres undefined) as the compound, how does the Potency [1] read?
The Potency was 3.83 µM (active).

What about the Potency [2] of the same compound?
Its Potency is “inactive”.

And the Potency [3]?
Its Potency is 8.91 µM (active).

And the Potency [4]?
Its Potency is 1.92 µM (active).
